Screening data deposited in PubChem by National Center for Advancing Translational Sciences (NCATS).
Shown are actives, neighbours in structure and some others; about 18% of the full set was active somewhere.
TDP1 cell noCPT = qHTS for Inhibitors of human tyrosyl-DNA phosphodiesterase 1 (TDP1): qHTS in cells in absence of CPT; DT40 Tdp1-/- hTDP1 cells, no CPT, ATP luminescence, 48 h; Potency, µM (doses to about 46.2 µM), for inactives: top-dose activity change, negative = growth inhibition, most hits filed as inhibitors; hit rate 15% among 420,000; note: nearly all actives have a fitted effect of over 55% in size
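Chicken DT40 Tdp1-/- cells stably complemented with human TDP1 were seeded at 400 cells/well with DMSO in place of 20 nM camptothecin. After compound pinning, cells grew at least 48 hr at 37 °C; viability read by CellTiter-Glo luminescence.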
DT40 TDP1 CPT = DT40-hTDP1 cell growth loss with CPT; chicken DT40 Tdp1-/-;hTDP1 cells + 20 nM CPT, ATP luminescence, 48 h; Potency, µM (titrated, usually from 46.2 µM), inactives show at the highest dose activity change, negative = growth inhibition, actives largely listed as inhibitors; hit rate 12% among 420,000; AID 686979; note: nearly all actives have a fitted effect of over 55% in size
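Cell growth measured by CellTiter-Glo luminescence after a minimum 48 h, 37 C compound exposure with 20 nM CPT in Tdp1-knockout DT40 cells stably expressing hTDP1, seeded 400/well; qHTS titration format.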
VDR inhibitor = blocks the human vitamin D receptor | P11473 | VDR-SRC2-3 peptide fluorescence polarization, 2 h | Potency, µM, without a hit: max response, negative = inhibition, hits mostly inhibitors | hit rate 0.93% among 400,000
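Inhibition of the VDR/SRC2-3 peptide interaction is quantified by fluorescence polarization. Compounds (23 nl, pintool) incubate with the reagents for 2 hours at ambient room temperature.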
TDP1 inh = blocks human tyrosyl-DNA phosphodiesterase 1. Q9NUW8. recombinant TDP1, AlphaScreen DNA substrate cleavage. Potency, µM (doses to about 130 µM), inactives show at the top dose activity change, negative = inhibition, hits mostly inhibitors. hit rate 0.28% among 350,000; note: nearly all actives have a fitted effect of over 40% in size
Target sequence (Q9NUW8 whole entry, looked up): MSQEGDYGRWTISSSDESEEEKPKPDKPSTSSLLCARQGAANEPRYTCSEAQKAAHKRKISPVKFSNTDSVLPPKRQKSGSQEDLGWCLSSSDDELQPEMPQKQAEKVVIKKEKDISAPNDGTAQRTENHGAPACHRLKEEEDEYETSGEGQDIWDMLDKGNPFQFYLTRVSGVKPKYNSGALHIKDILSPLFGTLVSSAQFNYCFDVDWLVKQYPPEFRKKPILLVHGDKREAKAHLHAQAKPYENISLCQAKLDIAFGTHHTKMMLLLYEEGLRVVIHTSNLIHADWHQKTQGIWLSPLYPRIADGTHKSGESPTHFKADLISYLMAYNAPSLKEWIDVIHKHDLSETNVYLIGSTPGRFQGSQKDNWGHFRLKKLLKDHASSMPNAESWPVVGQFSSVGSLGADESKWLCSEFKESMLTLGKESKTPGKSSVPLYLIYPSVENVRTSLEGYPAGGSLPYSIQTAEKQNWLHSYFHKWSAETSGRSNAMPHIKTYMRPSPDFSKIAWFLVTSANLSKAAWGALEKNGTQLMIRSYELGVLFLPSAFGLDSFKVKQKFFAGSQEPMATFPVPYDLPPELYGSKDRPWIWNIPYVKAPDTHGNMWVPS
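Recombinant E. coli-expressed Tdp1 (1 nM) preincubated with compound 15 min at RT, then 5'-biotin/3'-phosphotyrosine-FITC DNA substrate (15 nM) added for 5 min. AlphaScreen beads (10 ug/ml) added, 10 min RT; tyrosine-FITC cleavage read as signal loss.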
PLK1 PBD inh = blocks phosphopeptide binding to human PLK1 polo-box domain | P53350 | Plk1 PBD binding of FITC phosphopeptide, fluorescence polarization | Potency, µM, inactives show max response, negative = inhibition, most hits filed as inhibitors | hit rate 2.8% among 360,000 | AID 720504; note: series mostly up to about 57 µM; nearly all actives have a fitted effect of over 65% in size
KAT2A inh = GCN5L2 (KAT2A) acetyltransferase inhibition; Potency, µM (highest dose often 58.9 µM), for inactives: at the highest dose activity change, negative = inhibition, hits mostly inhibitors; hit rate 0.21% among 390,000; Q92830; GCN5L2 HAT assay, ThioGlo1 CoA-SH fluorescence
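GCN5L2 (20 nM) in 50mM HEPES pH 7.5, 0.1mM EDTA, 0.01% Tween-20 preincubated 15 min with compounds at room temperature. Reaction started with H3(1-25) 75uM, acetyl-CoA 70uM, ThioGlo1 50uM; CoA-thiol fluorescence (Ex340/Em540) read at 0 and 20 min.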
Starred values were filed as active, the others as inactive; ? = inconclusive; / = not tested or not shown; ! = not active in a repeat; [ ] = remark or other dose. Calls come from the whole dose curve; as a rule, active = well fitted curve in the direction sought with a large enough effect; inconclusive = small, poorly fitted or top-dose-only effect, or another doubt; inactive = no such curve, though single readings can be large; an effect the other way counts as inactive or inconclusive. % is set by controls: 0 for no effect and ±100 for the full control effect; potency is the fitted concentration of half-maximal effect.

SMILES | TDP1 cell noCPT | DT40 TDP1 CPT | VDR inhibitor | TDP1 inh | PLK1 PBD inh | KAT2A inh
COc1ccc(NCc2n[nH]c(=O)c3ccccc23)cc1 | ? | ? | 4% | 3% | -15% | 1%
CN(CCc1ccccc1)C(=O)c1ccc(NC(=O)Cc2ccc(NC(=O)C3CCN(C(=O)c4ccccc4)CC3)cc2)cc1 | ? | ? | -21% | / | -10% | /
O=C(Nc1noc2ccccc12)c1ccc(F)cc1 | -19% | -4% | -1% | 5% | / | -1%
CCC1CN(C(=O)N2CCC(C(=O)NCc3cccc(C)c3)CC2)c2ccccc2O1 (stereo unspecified) | 21µM* | 16µM* | -3% | 6% | / | -13%
Cc1ccc(C)n1-c1ccc(N2CCOCC2)c([N+](=O)[O-])c1 | 15µM* | ? | -2% | 11% | -5% | -5%
Cc1cc(O)ccc1Nc1nc(-c2sc(N)nc2C)cs1 | -14% | 3% | -15% | 8% | ? | -17%
CC(C)=CCc1c(O)c(CC=C(C)C)c2c(c1O)C(=O)CC(c1ccc(O)cc1)O2 (stereo unspecified) | 18µM* | ? | -18% | 1% | -3% | -6%
COc1ccc(C)cc1NC(=O)c1cc2c(=O)n(Cc3cccnc3)ccc2nc1C | -15% | -7% | 10% | 6% | / | -7%
COc1ccccc1C(=O)Nc1ccc2c(c1)CCCN2C(=O)c1ccccc1 | 13µM* | 16µM* | ? | 4% | 24µM* | -9%
Cc1ccc(N(C(=O)c2ccccn2)C2(C(=O)NC3CCCC3)CCCCC2)cc1 | 1.6µM* | 0.52µM* | 1% | 4% | -4% | 1%
CC1=C(C(=O)Nc2ccc(Cl)cc2)C(CC(C)C)n2nc(SCc3ccccc3C)nc2N1 (stereo unspecified) | ? | ? | 13% | 2% | / | -9%
CCOc1ccc(N(C(C)C(=O)Nc2ccc(OC)cc2)S(C)(=O)=O)cc1 (stereo unspecified) | -9% | -18% | -3% | 1% | -10% | -4%
Cc1ccc(-n2[nH]c(C)c(C=Nc3ccc(Br)cn3)c2=O)cc1 | ? | ? | 17% | 5% | 5% | -3%
CC(C)(C)c1cc(NCc2ccccn2)n2ncc(-c3ccc(Cl)cc3)c2n1 | 16µM* | ? | ? | 4% | -2% | -10%
Cc1nn(C)cc1/C=N/NC(=S)Nc1ccc(Cl)cc1Cl | ? | 0.52µM* | -22% | -3% | -10% | -3%
Cc1cc(C)n(CCC(=O)N=Nc2c(O)[nH]c3ccc(Br)cc23)n1 | ? | ? | -9% | 5% | -6% | -1%
O=C(c1ccc(F)cc1)N1CCN(c2ccc(N3CCOCC3)nn2)CC1 | 0% | -1% | -2% | 3% | -11% | -21%
COc1ccccc1C(CNC(=O)c1ccc(-c2ccccc2Cl)o1)N1CCCC1 (stereo unspecified) | 18µM* | 23µM* | -6% | / | -7% | 2%
C1=C(C(c2nnnn2C2CCCCC2)N2CCCCC2)COc2ccccc21 (stereo unspecified) | 16µM* | ? | 17% | 2% | -4% | -5%
CS(=O)(=O)c1ccc(-c2csc(C(O)(c3ccccc3)C(F)(F)F)n2)cc1 (stereo unspecified) | ? | ? | / | / | 9% | /
CCc1cccc(NC(=O)Cn2cc(C=O)c3ccccc32)c1 | 10µM* | 9.2µM* | -11% | 1% | -1% | -1%
COc1ccccc1N1CCN(C(=O)CN(CCc2ccccc2)S(C)(=O)=O)CC1 | 10µM* | ? | 7% | 2% | -5% | -18%
CCOC(=O)CSC(=S)NC(=O)c1ccc(OC)cc1 | -30% | ? | ? | 6% | 3µM* | 70%
Cc1ccc(C(=O)N2CCN(c3ccccc3)CC2)cc1S(=O)(=O)N1CCCC1 | ? | 29µM* | 4% | 3% | -9% | -2%
COc1ccc(/C=C/C(=O)c2nc3ccccc3n2CC(=O)c2ccc(OC)cc2)cc1 | -13% | 4% | 13% | 7% | -4% | -15%
SMILES | TDP1 cell noCPT | DT40 TDP1 CPT | VDR inhibitor | TDP1 inh | PLK1 PBD inh | KAT2A inh
CC1(C)[C@@H]2CC[C@@]1(C)C(=O)C2 | 3.3µM*! | 8.4µM*! | -1% | 9%[56.1 µM] | / | -17%[0.501 µM]
c1ccc2c(c1)CCN(c1nc3ccccc3n3cnnc13)C2 | ? | 23µM* | -19% | 5% | -9% | -7%
COc1ccc2[nH]cc(CCNC(=O)Nc3ccccc3C)c2c1 | -7% | 26% | -22% | 6% | -16% | -12%
COc1cccc(-c2nc(NCc3cccs3)c3ccccc3n2)c1 | -13% | ? | 50µM* | / | / | ?
COc1ccccc1CNc1nc(-c2ccccc2CO)c2sccc2n1 | ? | ? | / | / | 1% | /
Cc1cccc(-n2c(-c3ccccc3)c[nH]c2=S)c1C | 12µM* | ? | 0% | 14% | -13% | -6%
O=C(CSc1nc2ccccc2n1Cc1ccccc1)NCc1ccccc1 | 23µM* | -24% | 9% | -4% | / | 6%
Nc1ccc2oc(-c3ccccc3Cl)nc2c1 | -18% | -1% | 13% | -3% | 5% | 1%
CC(=O)c1cc(-c2ccccc2)n(CC(=O)NCCc2ccc(C)cc2)c1C | 8.2µM* | 15µM* | 7% | 0% | / | -5%
O=C(Nc1cc(-c2ccccc2)nn1C1CCCCC1)c1ccc(Cl)cc1 | ? | ? | -4% | -2% | -14% | -11%
COc1ccc(C(=O)CSC(=S)N2CCCCC2)cc1 | ? | ? | / | / | 0% | /
N#C/C(=C/c1ccncc1)c1nc2ccccc2s1 | -21% | -4% | 71µM* | 3% | -9% | 1%
C=CCN1C(c2cccc(C(F)(F)F)c2)=CS/C1=C(/C#N)c1nnc(N2CCOCC2)n1-c1ccccc1 | 12µM* | 12µM* | -28% | 5% | -12% | -5%
Cc1ccc(-c2cc(C(=O)Nc3sc4c(c3C(=O)NCc3ccco3)CCC4)[nH]n2)c(O)c1 | ? | -13% | -6% | -5% | -7% | -24%
COC(=O)c1cccc(NC(=O)CSc2nc3cccnc3n2C)c1 | 16µM* | ? | 0% | 5% | -6% | -8%
COc1ccc(Nc2nc(N)c3ccccc3n2)c(OC)c1 | -34% | 12% | -17% | / | -19% | -3%
